Screening results (PubChem)
GPR151 ag: human GPR151 activation. Q8TDV0. PathHunter beta-arrestin GPR151 cells, luminescence. activation, % at 11.2 µM. 650,000 compounds, 1% hits. AID 1508602; in the data active = activation above about 4.9%;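 note: 0% = median of compound wells and 100% = cells with positive control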
TEAD-YAP inh: TEAD-YAP interaction inhibition; HEK-TIYL cells, TEAD-Gal4/YAP UAS-luciferase luminescence; inhibition, % at 9.12 µM; 640,000 compounds, 1.4% hits; in the data active = inhibition above about 32%;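 note: 0% = median of test compound wells and 100% = reference inhibitor wells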
MITF inh: blocks human microphthalmia-associated transcription factor; AlphaScreen MITF homodimerization, bead proximity signal; inhibition, % at 2.6 µM; 650,000 compounds, 0.91% hits; O75030; in the data active = inhibition above about 50%;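 note: 0% = vehicle wells with protein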
FBW7 act: human FBW7 E3 ligase activation, primary screen | Q969H0 | 650,000 compounds, 0.13% hits | AlphaScreen FBW7–phospho-cyclin E peptide binding, activator screen | normalized activity (activation), % at 26.1 µM; in the data active = normalized activity above about 1.9%;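 note: purified mutant Fbw7 with reduced substrate affinity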
GPR151 confirm: confirmation of human GPR151 activators. GPR151 PathHunter beta-arrestin cells, luminescence, 90 min; % of EA-reagent control over plate median. 6,700 tested, under 10 active. shares compounds with GPR151 ag. activation, % at 11.2 µM;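 active = mean percent activation across replicates above the confirmation screen cutoff of 4.91%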
GPR119 ag: counter-screen for GPR151 activators: effect on human GPR119 | activation, % at 11.2 µM | 6,700 compounds, 0.3% hits | shares compounds with GPR151 ag | GPR119 PathHunter beta-arrestin cells, luminescence, 90 min; 0 = compound-well median, 100 = enzyme-acceptor control;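 active = mean percent activation in the counterscreen above 29.09%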;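 note: counterscreen on off-target GPR119 to flag nonselective hits from the GPR151 activator screen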
Target sequence (Q8TDV5 whole entry, looked up): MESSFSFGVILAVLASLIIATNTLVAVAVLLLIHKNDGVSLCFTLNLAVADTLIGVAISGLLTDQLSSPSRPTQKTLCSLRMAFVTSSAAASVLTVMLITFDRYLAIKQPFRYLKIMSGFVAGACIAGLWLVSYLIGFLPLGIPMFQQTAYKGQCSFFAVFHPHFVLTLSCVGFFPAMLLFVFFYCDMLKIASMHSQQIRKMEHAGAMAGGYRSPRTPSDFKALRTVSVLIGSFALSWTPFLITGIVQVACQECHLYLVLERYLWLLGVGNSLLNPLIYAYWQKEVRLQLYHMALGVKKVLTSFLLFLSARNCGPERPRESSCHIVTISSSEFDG
Starred values were filed as active, the others as inactive; x = not tested or not shown. An excerpt weighted towards active compounds, which were near 3.5% of everything screened.

SMILES	GPR151 ag	TEAD-YAP inh	MITF inh	FBW7 act	GPR151 confirm	GPR119 ag
O=[N+]([O-])c1ccccc1NCCNCCO	7.9*	3	-1	0	0	-2
CCCCC(=O)Nc1c2c(nn1-c1cccc(Cl)c1)CS(=O)(=O)C2	2	3	2	0	x	x
Cc1ncc(CO)c2cc(C(N)=O)c(=Nc3ccc4c(c3)OCO4)oc12	1	-17	0	0	x	x
COc1ccc(/C=N/NC(=O)c2ccn(Cc3ccc(Cl)cc3)n2)c(C(=O)O)c1OC	1	-6	2	0	x	x
O=C(CSc1n[nH]c(=O)n1C1CC1)NCc1ccc2c(c1)OCO2	6.3*	17	-12	0	0	0
CN1CCCN(Cc2ccc(C(F)(F)F)cc2)CC1	1	0	49	0	x	x
COc1ccc(C(=O)NCCC(=O)NCC2CCCO2)cc1OC (stereo unspecified)	5.7*	-8	-4	0	0	9
CCc1ccc(NC(=O)CCc2ccc(CC)o2)cc1	8.5*	-14	1	0	0	-4
Cc1nnc(NC(=O)c2sc3ncnc(N4CCOCC4)c3c2C)s1	-1	-2	-7	0	x	x
COc1ccc(-c2noc(CC(=O)Nc3ccc(C(C)C)cc3)n2)cc1	6.0*	-6	2	0	1	2
Cn1ccnc1C(NC(=O)N1CCOCC1)c1ccc(F)c(F)c1 (stereo unspecified)	0	-10	13	1	x	x
COc1ccc(-c2nnc(SCC(=O)Nc3cccc(Cl)c3C)nc2-c2ccc(OC)cc2)cc1	5.8*	9	2	0	-1	-6
CCC(Sc1nnc2c3ccccc3n(C)c2n1)C(=O)Nc1ccc(S(N)(=O)=O)cc1 (stereo unspecified)	1	-5	-3	0	x	x
CCCCCC(=O)Nc1ccc(S(=O)(=O)Nc2nccc(C)n2)cc1	5.5*	6	9	0	-1	-14
COCCNCCCCOc1cc(C)ccc1C(C)(C)C	-1	-4	39	0	x	x
O=C(/C=C/c1ccc(Cl)cc1)N1CCN(Cc2ccc3c(c2)OCO3)CC1	1	-1	13	0	x	x
Cc1cccc(-c2cc(C(=O)N3CCN(c4ccc([N+](=O)[O-])cc4)CC3)c3ccccc3n2)c1	0	3	13	0	x	x
Cc1ccc(C(=O)Nc2ccc(N3CCCCS3(=O)=O)cc2)cc1C	1	-74	0	0	x	x
CCOC(=O)CSc1nc(C2CC2)nc2sc(C)c(C)c12	-1	-2	20	0	x	x
CC(C)(C)c1ccccc1OCC(=O)Nc1nccs1	-1	5	-13	0	x	x
OCC1CCCN1c1cc(Nc2ccc(N3CCOCC3)cc2)ncn1 (stereo unspecified)	-2	-7	10	0	x	x
CC(=O)c1ccc(Cc2cnc(N)s2)cc1	8.9*	8	5	0	-1	6
O=C(Nc1cc([N+](=O)[O-])ccc1F)c1ccccc1	-1	16	10	0	x	x
C/C(=C(/C#N)C(=O)NN)c1ccc(F)cc1	0	-3	1	0	x	x
Cc1ccc(NS(=O)(=O)c2c(C)ccc3nsnc23)cc1	5.2*	6	12	1	-1	-1
SMILES	GPR151 ag	TEAD-YAP inh	MITF inh	FBW7 act	GPR151 confirm	GPR119 ag
O=C(NCCc1ccccc1)c1ccc(OC2CCN(C(=O)C3CC3)CC2)cc1	0	-10	-7	0	x	x
COc1ccc2c3c(cccc13)C(=O)N(O)C2=O	1	12	-17	1	x	x
Brc1ccc2ncnc(Nc3cccc4ccccc34)c2c1	11*	4	9	0	1	-12
COCCn1nnnc1C(c1ccc2ncccc2c1)N1CCN(C2CCCCC2)CC1 (stereo unspecified)	-1	3	15	0	x	x
COc1cc(-c2cn[nH]c2)cc2c(=O)[nH]c(C3COc4ccc(C)cc4C3)nc12 (stereo unspecified)	5.6*	7	10	0	-1	-6
Cc1nnc(SCC(=O)N2CCCCC2)n(N)c1=O	-1	5	10	0	x	x
C=CCSc1ncnc2sc(C)c(C)c12	5.3*	0	6	0	0	5
CCCCNC(=S)NNC(=O)C(=O)NNC(=S)NCCCC	6.4*	5	24	0	0	5
CCCCNC(=S)N(C)/N=C/c1cc(OC)c(O)c(OC)c1	0	-1	-4	0	x	x
O=S(=O)(NN=C1CCCCCC1)c1ccccc1	15*	11	3	0	-1	-6
Cc1ccc(NC(=O)c2cnn(-c3ccccc3)c2NC(=O)c2ccc(Cl)cc2)cc1	5.6*	-14	2	0	0	9
O=C(CC1C(=O)NCCN1Cc1ccc2ccccc2c1)NC1CCCCCC1 (stereo unspecified)	9.5*	-2	-2	0	-2	-19
C=CCNCCCOc1ccc(C)cc1[N+](=O)[O-]	-4	-1	44	0	x	x
CCCn1nnc(NC(=O)C(C)Oc2ccc(Cl)cc2Cl)n1 (stereo unspecified)	4.9*	7	6	0	0	-8
CCN(CC)c1ccc(C(=O)Nc2sc3c(c2C#N)CCCC3)cc1	-1	-1	-10	0	x	x
COc1ccc(CCNc2nc(-c3cccc(C(C)=O)c3)nc3c2ncn3-c2ccsc2)cc1	1	-1	0	0	x	x
CCCN(CCC)CCCNC(=O)CCCNC(=O)Cn1cnc2sc3c(c2c1=O)CCCC3	-1	4	9	0	x	x
COc1ccccc1N1CCN(C2CCCN(Cc3ccccc3O)C2)CC1 (stereo unspecified)	8.0*	8	13	0	0	2
O=C(N[C@H]1C[C@H]2C(=O)N[C@@H](Cc3ccccc3)C(=O)N2C1)c1cccnc1Oc1ccc(Cl)cc1	-1	-3	-4	0	x	x
CCCCCC(=O)/C=C/[C@@H]1[C@@H](C/C=C\CCCC(=O)O)[C@@H](O)C[C@H]1O	5.5*	x	-2	x	1	7
Cc1csc(NC(=O)CSc2nnc(-c3cccnc3)n2-c2cccc(C)c2C)n1	0	13	-4	0	x	x
Cc1ccc(CN2CCN(Cc3ccc4c(c3)OCCO4)CC2CCO)o1 (stereo unspecified)	5.9*	3	8	0	1	12
